Rows were chosen to be rich in hits. Some 21% of all compounds tested hit in one or more screens of this group.
TDP1 cell CPT = growth inhibition of DT40 Tdp1-/-;hTDP1 cells with camptothecin (screen for TDP1 inhibitors). chicken DT40 Tdp1-/-;hTDP1 cells + 20 nM CPT, ATP luminescence, 48 h. Potency, µM (highest dose often 46.2 µM), for inactives: top-dose activity change, negative = growth inhibition, usual class: inhibitors. 12% of 420,000 active; further: potency means the concentration at half of the fitted maximal effect; nearly all actives have a fitted effect of over 55% in size
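Chicken DT40 Tdp1-/- cells stably complemented with human TDP1 were seeded at 400 cells/well in medium containing 20 nM camptothecin, exposed to pin-transferred compounds, and grown at 37 °C for at least 48 hr. Viability was read as ATP luminescence.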
VP16 counter = inhibits Gal4-VP16 luciferase reporter, ROR gamma counter-screen; Drosophila S2 Gal4-VP16 UAS-luciferase, luminescence, 20 h; Potency, µM (doses to about 53.6 µM), without a hit: top-dose activity, negative = inhibition, most hits filed as inhibitors; 3.5% of 310,000 active; AID 2546;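 further: Gal4-VP16 expression switched on by copper sulfate through the metallothionein promoter; potency means the concentration at half of the fitted maximal effect; nearly all actives have a fitted effect of over 50% in size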
DT40 TDP1 no CPT = qHTS for Inhibitors of human tyrosyl-DNA phosphodiesterase 1 (TDP1): qHTS in cells in absence of CPT; AID 686978, 2013; DT40 Tdp1-/- hTDP1 cells, no CPT, ATP luminescence, 48 h; 15% of 420,000 active; Potency, µM (highest dose often 46.2 µM), for the others: top-dose activity change, negative = growth inhibition, actives largely listed as inhibitors; further: potency means the concentration at half of the fitted maximal effect; nearly all actives have a fitted effect of over 55% in size
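Cells were dispensed at 400 per well, compounds added by pin tool, plates incubated ≥48 hr at 37 °C, then CellTiter-Glo added for 30 min at room temperature before luminescence reading. Line: DT40 Tdp1-/- complemented with hTDP1; camptothecin omitted.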
RORgamma inh = ROR gamma (mouse) transcription inhibition; P51450; Drosophila S2 Gal4-RORgamma UAS-luciferase reporter, 20 h; Potency, µM (top dose mostly 53.6 µM), without a hit: at the highest dose activity change, negative = inhibition, usual class: inhibitors; 5.4% of 310,000 active; further: potency means the concentration at half of the fitted maximal effect; nearly all actives have a fitted effect of over 60% in size
Target sequence (P51450 whole entry, looked up, the tested form may be a part): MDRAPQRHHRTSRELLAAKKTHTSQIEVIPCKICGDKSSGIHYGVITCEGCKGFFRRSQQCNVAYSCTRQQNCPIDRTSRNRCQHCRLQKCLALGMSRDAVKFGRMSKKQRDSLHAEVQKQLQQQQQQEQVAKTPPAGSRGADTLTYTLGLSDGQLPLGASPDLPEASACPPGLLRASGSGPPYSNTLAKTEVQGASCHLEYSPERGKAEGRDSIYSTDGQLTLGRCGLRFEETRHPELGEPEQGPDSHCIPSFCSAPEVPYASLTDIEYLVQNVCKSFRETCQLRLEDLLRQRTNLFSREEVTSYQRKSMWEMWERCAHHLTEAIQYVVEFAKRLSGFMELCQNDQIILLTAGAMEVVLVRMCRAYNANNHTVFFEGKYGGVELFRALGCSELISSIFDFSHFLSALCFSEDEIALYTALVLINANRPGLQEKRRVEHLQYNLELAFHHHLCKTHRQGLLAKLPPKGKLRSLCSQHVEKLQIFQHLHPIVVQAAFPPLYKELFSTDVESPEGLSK
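Drosophila S2 cells stably expressing Gal4-DBD/mouse RORγ fusion under metallothionein promoter plus UAS-luciferase; compound 1 h, then 700 uM CuSO4 induction for 20 h at ambient temperature; inhibition read as reduced luminescence.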
ELG1 repair inh = inhibitors of ELG1-dependent DNA repair in HEK293T cells. HEK293T ELG1-luciferase reporter, luminescence, 16 h; DNA damage induced by 5-fluorouridine. Potency, µM (doses to about 46.1 µM), for the others: at the highest dose activity change, negative = inhibition, usual class: inhibitors. 2.3% of 330,000 active; further: potency means the concentration at half of the fitted maximal effect; nearly all actives have a fitted effect of over 55% in size
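HEK293T cells expressing luciferase-tagged ELG1 (2,000/well) received 5-Fluorouridine plus compound or DMSO for 16 hr at 37 °C. Luciferase was read by ONE-Glo luminescence after 30 min at room temperature.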
IL-1B inflam inh = inhibitors of inflammasome signaling (IL-1 beta secretion); AID 743279; THP-1 LPS/ATP IL-1B secretion, AlphaLISA, 16 h; stronger effect = lower value; 4.7% of 360,000 active; activity change, % at 57.5 µM; in the data active means activity change below about -50%; inconclusive means mostly about -30% to -49%
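Secreted IL-1B measured by AlphaLISA bead assay after 16 h compound exposure of THP-1 cells; compounds (final up to 57.5 uM) added 1 h before LPS (250 ng/mL) and ATP (1.25 mM) stimulation; lower signal means less secretion.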
* marks the source's active call; other numbers are inactive results; ? = inconclusive; . = no result shown; [ ] = dose if it differs, or a comment. Unless noted, the call rests on the fitted dose curve; in most records, active means well fitted curve in the direction sought with a large enough effect; inconclusive means small, poorly fitted or top-dose-only effect, or another doubt; inactive means no such curve, though single readings can be large; an effect the other way counts as inactive or inconclusive. On the % scale 0 is the no-effect control and ±100 the full control effect.

SMILES	TDP1 cell CPT	VP16 counter	DT40 TDP1 no CPT	RORgamma inh	ELG1 repair inh	IL-1B inflam inh
CC(C)C(=O)Nc1cccc(-c2nc3ccccc3o2)c1	-17%	23%	?	1%	-8%	0
CCOC(=O)c1c(C)n(C)c2ccc(OCCN(C)C)cc12	-5%	-3%	8%	-16%	-5%	?
COC(=O)CN1C(=O)CSc2ccc(S(=O)(=O)Nc3cccc(C)c3)cc21	?	.	23µM*	.	.	.
Cc1nn(C2CCS(=O)(=O)C2)c(C)c1CN(C)C(=O)c1ccc(F)cc1 (stereo not given)	-4%	.	-13%	.	.	4
Cc1nc2c(OCc3ccc(C#N)cc3)cccn2c1N(C)C(=O)CCC1CCCC1	?	.	?	.	.	-55*
Cc1ccc(-c2cc(C(=O)N3CCN(S(=O)(=O)c4ccc(Br)cc4)CC3)[nH]n2)cc1C	9.2µM*	.	8.2µM*	.	.	.
COCC(C)n1c(C)cc(C(=O)COc2ccc(N(C)S(=O)(=O)c3ccc(NC(C)=O)cc3)cc2)c1C (stereo not given)	?	.	?	.	4.1µM*	4
Cc1ccc(NC(=O)CN(C)C(=O)c2cccc(S(=O)(=O)N3CCc4ccccc43)c2)cc1	21µM*	.	16µM*	.	-29%	-25
CCOc1cc(N2CCOCC2)c(OCC)cc1NCC(=O)N1CCN(Cc2ccccc2)CC1	?	?	?	-32%	8.2µM*	-1
Cc1ccc(C)c(NC(=O)C(=O)NCCc2csc3nc(-c4ccccc4C)nn23)c1	?	.	18µM*	.	.	.
COc1ccccc1/C=C/CN1CCC(n2nccc2NC(=O)CCc2ccccc2)CC1	15µM*	?	12µM*	25%	-14%	-28
Cc1c(NC(=O)c2cc3ccccc3o2)cccc1-n1cnnn1	?	.	?	.	.	-1
COc1ccc(C2c3c(ncn(CCCO)c3=N)Oc3ccc4ccccc4c32)cc1OC (stereo not given)	15µM*	-1%	18µM*	-20%	11%	-100*
Cc1cc(-c2ccccc2)c2c(n1)sc1c(O)cc(=O)[nH]c12	0%	-11%	9%	4%	6%	13
CCOC(=O)c1ccc(S(=O)(=O)N2CCN(c3nc(-c4cccs4)nc4ccccc34)CC2)cc1	-20%	.	-22%	.	.	.
Cn1c(=O)c2[nH]c(CNCc3ccccc3Cl)nc2n(C)c1=O	3.7µM*	-1%	3.3µM*	15%	-1%	-1
CCc1cccc(NC(=O)Cn2nc(C)c3sc4ccccc4c3c2=O)c1	-8%	.	-11%	.	.	.
Cc1cc(S(=O)(=O)Nc2nc(CN3CCOCC3)nc3sc4c(c23)CCC4)ccc1F	?	.	26µM*	.	2%	29
CC(=O)Nc1ccc(S(=O)(=O)NCCS(=O)(=O)N2CCN(c3ccccc3)CC2)cc1	?	-11%	-16%	29%	?	46
COc1ccc(/C=N/NC(=O)CSCC(=O)Nc2ccccc2)cc1OC	-4%	-5%	-6%	15%	-20%	-18
CC1(Cc2ccc(OC(F)(F)F)cc2)C(=O)Nc2ccc(OC(F)(F)F)cc21 (stereo not given)	?	.	?	.	.	-13
Cc1cc(NC(=O)CCCSc2nc(-c3ccco3)cc(C(F)(F)F)n2)n(-c2ccccc2)n1	?	-12%	21µM*	3%	16µM*	-27
O=C(NC1CCCCCC1)C(Cc1ccccc1)n1cccc1 (stereo not given)	?	-3%	?	-3%	-1%	-62*
CC1CC(=O)N(c2ccc(NCCc3ccccc3)c([N+](=O)[O-])c2)C1=O (stereo not given)	4%	-6%	-5%	-4%	10%	-5
